Our source for the Potency and outcome values is PubChem BioAssay (Tox21).

The nature of assay [1]: qHTS assay to identify small molecule agonists of the vitamin D receptor (VDR) signaling pathway - cell viability counter screen (AID 743224; active = well fitted curve in the direction sought with a large enough effect in the repeat runs; an effect the other way counts as inactive or inconclusive; note: nearly all actives have a fitted effect of over 50% in size). Particulars: VDR-bla HEK293T viability, CellTiter-Glo luminescence, 16 h; series mostly up to 62.6 µM. The method, boiled down:
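Counter screen run in the same wells as the VDR-bla reporter assay: CellTiter-Glo luminescence, 30 min at room temperature, after 16 h compound treatment at 37C of cells pre-plated for 4 h.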
In general terms: Quantitative high-throughput screening tests each substance at several concentrations.

Assay [2] in a line: qHTS assay to identify small molecule antagonists of the vitamin D receptor (VDR) signaling pathway - cell viability counter screen (AID 743225; active = well fitted curve in the direction sought with a large enough effect in the repeat runs; an effect the other way counts as inactive or inconclusive; note: nearly all actives have a fitted effect of over 50% in size). As to conditions: VDR-bla HEK293T viability, CellTiter-Glo luminescence, 16 h; series mostly up to 61 µM. In outline: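 In this counter screen, VDR-bla HEK 293T cells receive test compound plus 3 nM final calcitriol for 16 h at 37C. Room-temperature steps of 2 h with the beta-lactamase substrate, then 30 min with CellTiter-Glo, precede the luminescence read.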

Assay [3] is described as follows: qHTS assay to identify small molecule agonists of the NFkB signaling pathway (AID 1159509; active = well fitted curve in the direction sought with a large enough effect in the signal ratio in the repeat runs, not every such curve was filed as active; the % refers to the signal ratio). As to conditions: NFkB-bla ME-180 cells, beta-lactamase FRET ratio, 5 h; series mostly up to 61 µM. In outline: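 Readout: FRET fluorescence, 405 nm excitation, 460/530 nm emission; beta-lactamase expression disrupts FRET. Cells: ME-180 stably carrying NF-kB-driven bla reporter. Compound exposure 5 hr, 37 C, 5% CO2.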

Assay [4] can be described thus: qHTS assay to identify small molecule agonists of the NFkB signaling pathway - cell viability counter screen (AID 1159515). Note: nearly all actives have a fitted effect of over 55% in size. Particulars: NFkB-bla ME-180 viability, CellTiter-Glo luminescence, 5 h; series mostly up to 61 µM. The method, boiled down:
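Read by CellTiter-Glo luminescence (30 min, room temperature) in the wells also used for the beta-lactamase FRET read. ME-180 NFkB-bla cells at 2,000 per well were plated overnight, then exposed to compound for 5 hr at 37 C.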

Assay [5] is described as follows: qHTS assay to identify small molecule agonists of the endoplasmic reticulum stress response signaling pathway - cell viability counter screen (AID 1159517). Note: nearly all actives have a fitted effect of over 50% in size. As to conditions: ESRE-bla HeLa viability, CellTiter-Glo luminescence, 5 h; series mostly up to 61 µM. The method, boiled down: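 Cytotoxicity of test compounds toward ESRE-bla HeLa cells was assessed after 5 hr exposure. The luminescent CellTiter-Glo signal was measured 30 min after reagent addition.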

A short description of assay [6]: qHTS assay to identify small molecule antagonists of the retinoid-related orphan receptor gamma (ROR-gamma) signaling pathway - cell viability counter screen (AID 1159520; active = well fitted curve in the direction sought with a large enough effect in the repeat runs; an effect the other way counts as inactive or inconclusive; note: nearly all actives have a fitted effect of over 50% in size). Particulars: Tet-on RORgamma CHO cells viability, ATP luminescence, 16 h; series mostly up to 92.4 µM. In outline: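 Tet-on ROR gamma CHO cells (1,000/well) were plated 4 hr, given compounds in DMSO for 2 hr at 37 C, then induced with 1 uM final doxycycline for 16 hr. Viability was read as ATP by CellTiter-Glo luminescence after 30 min.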

Assay [7] can be described thus: qHTS assay to identify small molecule agonists of the AP-1 signaling pathway - cell viability counter screen (AID 1159525). Note: nearly all actives have a fitted effect of over 55% in size. Particulars: ME-180 AP-1-bla cells viability, ATP luminescence, 5 h; series mostly up to 76.8 µM. In outline:
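Each titration point was normalised to DMSO and tetra n-octyl ammonium bromide controls. The read was Cell Titer Glo luminescence after 30 min at RT, following 5 h compound exposure of ME-180 AP-1-bla cells at 37 °C.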

The nature of assay [8]: qHTS assay to identify small molecule agonists of the AP-1 signaling pathway (AID 1159526). Particulars: ME-180 (cervical carcinoma) AP-1-bla reporter, beta-lactamase FRET ratio, 5 h; series mostly up to 76.8 µM.
Assay [9] deals with Nuclear receptor ROR-gamma (Homo sapiens) (UniProt P51449). The experiment in a line: qHTS assay to identify small molecule antagonists of the retinoid-related orphan receptor gamma (ROR-gamma) signaling pathway (AID 1159521; active = well fitted curve in the direction sought with a large enough effect in the repeat runs; an effect the other way counts as inactive or inconclusive; note: nearly all actives have a fitted effect of over 50% in size; note: potency is the fitted concentration of half-maximal effect). Particulars: Tet-on RORgamma CHO cells, RORE-luciferase, 16 h; series mostly up to 92.4 µM. The method, boiled down:
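Screening format: cell-based luciferase reporter in CHO cells with doxycycline-inducible RORγ. Compound pre-exposure lasts 2 h, doxycycline is 1 uM final, induction runs 16 h at 37 C, and ONE-Glo luminescence is read.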

Assay [10] in a line: qHTS assay to identify small molecule agonists of the endoplasmic reticulum stress response signaling pathway (AID 1159516; active = well fitted activation curve with a large enough effect in the signal ratio in the repeat runs, not every such curve was filed as active; the % refers to the signal ratio). Particulars: ESRE-bla HeLa, ER stress beta-lactamase reporter, 5 h; series mostly up to 61 µM. The method, boiled down:
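Ratiometric FRET readout (405 nm excitation; 460 and 530 nm emission) of a beta-lactamase gene driven by the ER stress response element, after 2 hr substrate loading. HeLa ESRE-bla cells were seeded overnight and treated with compounds for only 5 hr at 37 C.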

Records with an inconclusive call do not appear. The source made the active and inactive calls. Unless noted, calls come from the whole dose curve.

Regarding `COC(=O)C(C)O` (configuration not stated), the Potency entry in assay [1], in [2], in [6] and in assay [8] was “inactive” in each case. In addition, the result in assay [3], in assay [4], in assay [5] and in assay [7] was inactive.

For the compound `C[C@]12CCC(=O)C=C1CC[C@@H]1[C@@H]2CC[C@@]2(C)[C@H]1CC[C@]2(O)C(=O)CO`, the Potency entry in [1], in [2], in [6] and in assay [9] was “inactive” in each case. The result in [3], in [4], in assay [5] and in assay [7] was inactive.

Take `Nc1cccc(S(=O)(=O)O)c1`: the Potency entry in assay [1], in assay [2], in assay [6] and in assay [8] was “inactive” throughout. Also, the outcome in assay [3], in [4], in assay [5] and in assay [7] was inactive.

For the compound `O=Cc1ccc(F)c(Br)c1`, the Potency entry in [1], in [2], in assay [6], in [9] and in [8] was “inactive” in each case. Moreover, the outcome in [3], in assay [4] and in assay [5] was inactive.

As for `O=C(O)[C@@H](O)[C@H](O)[C@H](O)[C@@H](O)C(=O)O`, the Potency result in assay [1], in assay [2], in assay [6], in [9] and in [8] was “inactive” in each case. Moreover, the outcome in [3], in assay [4] and in assay [5] was inactive.

`CC(=O)N[C@@H](CC(C)C)C(=O)O`: the Potency entry in assay [1], in assay [2], in assay [6] and in assay [8] was “inactive” throughout. The result in assay [3], in assay [4], in assay [5] and in assay [7] was inactive.

In the case of `C=CCc1cc(OC)c(O)c(C(=O)NCCO)c1`, the Potency entry in [1], in [2], in [9] and in assay [8] was “inactive” in each case. Further, the outcome in assay [3], in assay [4] and in assay [5] was inactive.

On to `CCNCCO`, for which the Potency entry in assay [1], in assay [2], in assay [6] and in assay [9] was “inactive” throughout. Besides, the result in assay [3], in assay [4], in [5] and in assay [7] was inactive.

With `CN1CCN(N)CC1`, the Potency entry in assay [1], in assay [2], in [6], in assay [9] and in [8] was “inactive” throughout. For the same compound, the result in assay [3], in assay [4] and in [5] was inactive.

Consider `CC(C)Nc1nc(N)nc(Cl)n1`, for which the Potency entry in assay [1], in assay [6] and in assay [8] was “inactive” throughout. The result in [3], in assay [4], in [5] and in assay [7] was inactive.

As for `CCN1CC(CCN2CCOCC2)C(c2ccccc2)(c2ccccc2)C1=O` (configuration not stated), the Potency result in [1], in assay [6] and in [8] was “inactive” throughout. The outcome in assay [3], in [4], in assay [5] and in assay [7] was inactive.

As for `CCc1cc2cc(OC)c(OC)cc2c(Cc2ccccc2)n1`, the Potency entry in assay [1], in [2] and in assay [6] was “inactive” throughout. Moreover, the result in assay [3], in [4], in [5] and in assay [7] was inactive.

As for `CCC/C=C/CO`, the Potency result in [1], in assay [2], in assay [6] and in assay [8] was “inactive” in each case. The outcome in assay [4], in assay [10] and in [5] was inactive.

Regarding `COC(=O)/C=C(/C)N`, the Potency result in assay [1], in assay [2], in assay [6] and in assay [8] was “inactive” in each case. For the same compound, the result in assay [3], in [4], in assay [5] and in assay [7] was inactive.

As to `CN1C(=O)CC(c2ccccc2)C1=O` (configuration not stated), the Potency entry in assay [1], in assay [2], in assay [6] and in [8] was “inactive” throughout. Also, the result in assay [3], in assay [4], in assay [5] and in assay [7] was inactive.

As to `COc1cc(Cl)ccc1Cl`, the Potency entry in assay [1], in [2], in assay [6] and in assay [8] was “inactive” in each case. Also, the outcome in assay [3], in [4], in assay [5] and in assay [7] was inactive.

As for `ClC(Cl)Cl`, the Potency result in assay [1], in assay [2] and in assay [6] was “inactive” throughout. Further, the outcome in assay [3], in assay [4] and in [5] was inactive. For the same compound, in assay [9], the Potency is 48.2 µM (active).

In the case of `CCCN(CCC)C(=O)C(CCC(=O)O)NC(=O)c1ccccc1` (configuration not stated), the Potency entry in assay [1], in assay [2], in assay [6], in assay [9] and in [8] was “inactive” in each case. The outcome in [3], in assay [4] and in [5] was inactive.

Turning to `COc1cc(C)ccc1C(C)C`, the Potency result in assay [1], in assay [2], in assay [6] and in assay [8] was “inactive” in each case. In addition, the result in assay [3], in assay [4], in [5] and in assay [7] was inactive.

For the compound `C=CC(C)(O)CC/C=C(\C)CCC=C(C)C` (configuration not stated), the Potency result in assay [1] and in [9] was “inactive” in each case. Further, the result in [3], in assay [4], in assay [5] and in assay [7] was inactive.

Take `Cc1onc(-c2ccccc2)c1C(=O)Cl`: the Potency result in assay [1], in [2], in assay [6] and in assay [8] was “inactive” in each case. For the same compound, the result in assay [3], in assay [4], in assay [5] and in assay [7] was inactive.

`C=Cc1ccccc1`: the Potency result in [1], in assay [2] and in assay [8] was “inactive” each time. Further, the result in assay [3], in assay [4], in assay [5] and in assay [7] was inactive.

For the compound `O=C1Nc2ccc([N+](=O)[O-])cc2C1=O`, the Potency entry in [1] and in assay [6] was “inactive” each time. The result in assay [3], in assay [4], in assay [5] and in assay [7] was inactive.

As for `N#CSCC(=O)O`, the Potency entry in assay [1], in [2], in [6] and in assay [8] was “inactive” throughout. The outcome in [3], in assay [4], in assay [5] and in [7] was inactive.

With `CCCOCCC`, the Potency result in [1], in assay [6] and in [8] was “inactive” each time. The result in assay [3], in [4], in assay [5] and in assay [7] was inactive.

As to `C=CC1CO1` (configuration not stated), the Potency result in [1], in assay [2], in assay [6], in assay [9] and in assay [8] was “inactive” throughout. The outcome in [3], in [4] and in [5] was inactive.

As to `CC(=O)Oc1cc(C(C)C)c(OCCN(C)C)cc1C`, the Potency result in assay [1], in [2] and in [6] was “inactive” throughout. For the same compound, the result in assay [3], in assay [4], in assay [5] and in [7] was inactive.

In the case of `COc1ccccc1OCC(O)COC(N)=O` (configuration not stated), the Potency entry in [1], in assay [2] and in [6] was “inactive” each time. Also, the result in assay [3], in assay [4] and in [5] was inactive.

Turning to `CCCOc1ccc2c(c1)CC[C@@H]1[C@@H]2CC[C@]2(C)C(OC)CC[C@@H]12` (some centres not stated), the Potency entry in assay [1], in [2] and in assay [9] was “inactive” in each case. The result in [3], in assay [4] and in [5] was inactive.

Turning to `O=C(O)[C@@H]1CSCN1`, the Potency result in assay [1], in assay [2] and in assay [8] was “inactive” in each case. Further, the outcome in assay [3], in assay [4], in assay [5] and in assay [7] was inactive.
